The results in this text go back to PubChem BioAssay.

Structures are written as SMILES. The source made the active and inactive calls. Unless noted, how the calls were made is not given here.

The nature of test [1]: compounds binding Alexa647 anti-His antibody – biochemical, small-molecule microarray, 635 nm fluorescence, artefact control for SMM control protein annotation, primary screen (AID 1128).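 Further: score merges feature fluorescence with signal-to-noise for each printed compound spot.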 The note with it: higher = more signal.
Test [2] relates to Human papillomavirus type 1a E7 protein (residues 1-88). As to the kind of experiment: HPV1a E7 small-molecule binders, primary screen, biochemical, small-molecule microarray, residues 1-88, 635 nm (AID 1129). To be noted: small-molecule microarray binding, fluorescence 635 nm; higher = more signal.
Test [3] deals with Focal adhesion kinase 1 (Homo sapiens) (UniProt Q05397). As to the kind of experiment: PTK2 protein binding on printed compound slides – biochemical, small-molecule microarray, 635/667 nm fluorescence, BSA, DTT, primary screen (AID 1130).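 Further: composite of spot emission at 667 nm and signal to noise over triplicate slides.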 To be noted: 635 nm fluorescence, higher = more signal.
Sequence of Focal adhesion kinase 1 (Homo sapiens) (Q05397 whole entry, looked up): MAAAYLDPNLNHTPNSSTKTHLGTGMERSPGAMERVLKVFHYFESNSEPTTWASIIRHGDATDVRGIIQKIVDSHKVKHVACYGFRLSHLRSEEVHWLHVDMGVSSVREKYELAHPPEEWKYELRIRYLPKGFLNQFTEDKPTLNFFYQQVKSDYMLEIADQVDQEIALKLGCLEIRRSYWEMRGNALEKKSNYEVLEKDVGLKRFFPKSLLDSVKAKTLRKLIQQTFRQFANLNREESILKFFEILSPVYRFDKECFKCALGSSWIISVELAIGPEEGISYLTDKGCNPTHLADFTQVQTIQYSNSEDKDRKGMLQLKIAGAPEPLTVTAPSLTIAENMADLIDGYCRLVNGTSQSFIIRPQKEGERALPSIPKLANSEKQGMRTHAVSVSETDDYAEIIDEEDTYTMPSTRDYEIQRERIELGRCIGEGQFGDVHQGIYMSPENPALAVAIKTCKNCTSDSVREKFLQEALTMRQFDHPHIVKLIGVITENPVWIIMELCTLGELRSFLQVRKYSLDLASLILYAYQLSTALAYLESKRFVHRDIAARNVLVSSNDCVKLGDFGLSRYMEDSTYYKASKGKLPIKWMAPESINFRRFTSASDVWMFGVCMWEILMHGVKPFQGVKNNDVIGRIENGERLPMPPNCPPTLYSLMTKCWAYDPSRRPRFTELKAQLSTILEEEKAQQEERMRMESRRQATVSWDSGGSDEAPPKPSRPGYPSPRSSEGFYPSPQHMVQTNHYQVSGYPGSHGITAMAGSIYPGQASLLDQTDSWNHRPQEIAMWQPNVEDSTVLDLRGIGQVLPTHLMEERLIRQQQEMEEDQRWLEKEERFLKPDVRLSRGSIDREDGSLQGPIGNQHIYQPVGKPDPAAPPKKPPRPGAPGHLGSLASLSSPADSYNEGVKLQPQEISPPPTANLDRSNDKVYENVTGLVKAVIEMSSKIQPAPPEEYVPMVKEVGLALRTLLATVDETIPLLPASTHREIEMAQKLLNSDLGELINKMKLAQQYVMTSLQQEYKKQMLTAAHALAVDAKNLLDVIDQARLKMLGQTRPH
For test [4], the system named is Fibrinogen (Alexa647-labelled). Put plainly: Alexa647-fibrinogen binding to printed small molecules – biochemical, small-molecule microarray, 635/667 nm fluorescence, artefact control for SMM control-protein annotation, profiling panel (AID 1131).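 Further: z-score merges 667 nm fluorescence with per-spot signal-to-noise over triplicate slides.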 The note with it: fibrinogen-A647 binding fluorescence, higher = more signal.
The target in test [5] is Follistatin (Homo sapiens) (UniProt P19883). As to the kind of experiment: FST protein binding to printed compounds – biochemical, small-molecule microarray, 635/667 nm fluorescence, primary screen (AID 1132). The note with it: 635 nm fluorescence, higher = more signal.
Sequence of Follistatin (Homo sapiens) (P19883 whole entry, looked up): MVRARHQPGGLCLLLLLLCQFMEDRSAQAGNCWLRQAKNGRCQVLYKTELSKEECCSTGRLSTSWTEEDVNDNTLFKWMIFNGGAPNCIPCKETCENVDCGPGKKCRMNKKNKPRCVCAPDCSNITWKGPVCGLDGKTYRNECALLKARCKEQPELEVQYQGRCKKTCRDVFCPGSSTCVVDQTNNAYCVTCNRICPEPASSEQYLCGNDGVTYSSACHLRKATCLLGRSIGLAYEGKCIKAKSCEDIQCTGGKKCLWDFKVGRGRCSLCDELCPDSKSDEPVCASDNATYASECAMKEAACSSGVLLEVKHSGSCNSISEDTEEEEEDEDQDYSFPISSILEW
Test [6] deals with Fibroblast growth factor 2 (Homo sapiens) (UniProt P09038). Put plainly: basic fibroblast growth factor binding to printed compounds – biochemical, small-molecule microarray, 635/667 nm fluorescence, primary screen (AID 1133). To be noted: FGF2, fluorescence 635/667, higher = more signal.
Sequence of Fibroblast growth factor 2 (Homo sapiens) (P09038 whole entry, looked up): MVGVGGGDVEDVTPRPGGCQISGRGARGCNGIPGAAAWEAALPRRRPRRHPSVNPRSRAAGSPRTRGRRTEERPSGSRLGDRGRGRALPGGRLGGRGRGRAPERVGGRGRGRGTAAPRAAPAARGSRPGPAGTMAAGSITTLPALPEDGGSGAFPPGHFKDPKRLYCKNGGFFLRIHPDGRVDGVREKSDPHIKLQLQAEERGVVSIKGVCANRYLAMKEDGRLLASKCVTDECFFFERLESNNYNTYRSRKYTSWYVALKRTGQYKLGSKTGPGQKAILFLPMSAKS
Test [7] is described as follows: JC-1 mitochondrial potential readout, lung cancer cells – cell-based, A549, JC-1 fluorescence, basal, 24 h, 100 nL, profiling panel (AID 1138).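 Further: A549 lung adenocarcinoma cells under basal conditions with no added stimulus; test concentration not given here.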 To be noted: higher = more signal.
In a further test the test system is Lefty1. As to the kind of experiment: Lefty1 protein binding to printed compounds – biochemical, small-molecule microarray, 635/667 nm fluorescence, primary screen (AID 1139). To be noted: fluorescence 635/667, higher = more signal.
The test system of test [8] is wheat germ agglutinin (Triticum aestivum), Alexa647-labelled. As to the kind of experiment: Alexa647-WGA lectin binding to printed small molecules – biochemical, small-molecule microarray, 635/667 nm fluorescence, artefact control for SMM control-protein annotation, profiling panel (AID 1140).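 Further: score merges 667 nm feature emission with signal to noise over triplicate slides.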 The note with it: WGA-A647 binding, 635 nm fluorescence, higher = more signal.

Test [9] addresses Luciferin 4-monooxygenase (Photinus pyralis) (UniProt P08659). As to the kind of experiment: inhibition of purified Photinus pyralis luciferase – biochemical, luminescence, purified enzyme, 2006 set, primary screen (AID 1141).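 Further: cell-free assay with purified firefly luciferase at 100 ng per well in PBS; test concentration not given here.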 To be noted: purified firefly luciferase, SteadyGlo luminescence, 30 min; higher = more signal, called active from +8 up or from −8 down.
For test [10], the system named is Wnt5a (protein binding on small-molecule microarray). As to the kind of experiment: small molecules binding Wnt5a protein – biophysical, small-molecule microarray, 635/667 nm fluorescence, primary screen (AID 1142).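 Further: fluorescence read at 667 nm with signal to noise per printed feature.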 To be noted: 635 nm fluorescence, higher = more signal.
A short description of test [11]: ATP-based viability of Huh7 replicon cells – cell-based, CellTiter-Glo luminescence, basal, 48 h, cytotoxicity control for HCV replication inhibitor project, primary screen (AID 1143).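 Further: Huh7 hepatoma cells carrying a hepatitis C replication reporter with no stimulus; test concentration not given here.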 To be noted: higher = more signal, called active from +8 up or from −8 down. (In general: Replicon systems follow genome replication, usually without infectious particles.)
A short description of test [12]: Pseudomonas biofilm growth suppression – PAO1 strain, BacTiter-Glo luminescence, LB-PBS, primary screen (AID 1144). The note with it: P. aeruginosa PAO1 biofilm, 12 h, higher = more signal.
A short description of test [13]: basal CRE-LacZ reporter activity in PC12 – cell-based, unstimulated, primary screen (AID 1145). To be noted: no forskolin, luminescence, 4.5 h, higher = more signal, called active from +8 up or from −8 down.
The nature of test [14]: forskolin-driven CRE-LacZ activity in PC12 – cell-based, CRE-LacZ reporter, forskolin-stimulated, primary screen (AID 1146).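 Further: PC12 cells with 6xCRE LacZ reporter stimulated by forskolin 10 µM; beta-galactosidase reporter signal reflecting CREB driven transcription.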 To be noted: luminescence, 4.5 h, higher = more signal, called active from +8 up or from −8 down.
In test [15] the target is Streptavidin (Streptomyces avidinii) (UniProt P22629). Put plainly: compounds binding control protein streptavidin – biophysical, small-molecule microarray, 635/667 nm fluorescence, artefact control for SMM compound annotation, primary screen (AID 1147).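 Further: signal reflects streptavidin binding to arrayed compounds as a control protein.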 To be noted: higher = more signal.
Sequence of Streptavidin (Streptomyces avidinii) (P22629 whole entry, looked up): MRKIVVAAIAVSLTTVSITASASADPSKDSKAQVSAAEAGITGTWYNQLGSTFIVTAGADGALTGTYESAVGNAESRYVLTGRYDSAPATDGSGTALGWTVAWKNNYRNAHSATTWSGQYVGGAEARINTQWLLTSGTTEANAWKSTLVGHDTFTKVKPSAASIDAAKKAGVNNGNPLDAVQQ
A short description of test [16]: probe aInhba binding on compound microarray – biochemical, small-molecule microarray, 635/667 nm fluorescence, primary screen (AID 1148).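 Further: score merges 667nm spot fluorescence with signal-to-noise for antibody binding to printed compounds.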 The note with it: higher = more signal.
Test [17] concerns the target Torsin-1A (Homo sapiens) (UniProt O14656). As to the kind of experiment: TOR1A wild-type binding on microarray – cell lysate, small-molecule microarray, lysate, 635/667 nm, primary screen (AID 1149). To be noted: COS7 hTOR1A-WT lysate, 635 nm fluorescence, higher = more signal.
The target is the same in test [18]. As to the kind of experiment: torsin A mutant lysate binding on microarrays – cell lysate, small-molecule microarray, COS7 lysate, 635/667 nm fluorescence, primary screen (AID 1150).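 Further: score pools 667 nm emission and signal to noise measuring lysate protein binding.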 The note with it: COS7 hTOR1A mutant lysate, 635 nm fluorescence, higher = more signal.
Test [19] deals with Sonic hedgehog protein (Shh). As to the kind of experiment: Sonic hedgehog microarray binding compounds – biochemical, small-molecule microarray, 635/667 nm fluorescence, primary screen (AID 1151).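 Further: Shh protein binding to compounds spotted on small-molecule microarray slides; score combines spot fluorescence intensity with signal-to-noise across triplicate slides.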 To be noted: 635 nm fluorescence, higher = more signal.

Sequence of Luciferin 4-monooxygenase (Photinus pyralis) (P08659 whole entry, looked up): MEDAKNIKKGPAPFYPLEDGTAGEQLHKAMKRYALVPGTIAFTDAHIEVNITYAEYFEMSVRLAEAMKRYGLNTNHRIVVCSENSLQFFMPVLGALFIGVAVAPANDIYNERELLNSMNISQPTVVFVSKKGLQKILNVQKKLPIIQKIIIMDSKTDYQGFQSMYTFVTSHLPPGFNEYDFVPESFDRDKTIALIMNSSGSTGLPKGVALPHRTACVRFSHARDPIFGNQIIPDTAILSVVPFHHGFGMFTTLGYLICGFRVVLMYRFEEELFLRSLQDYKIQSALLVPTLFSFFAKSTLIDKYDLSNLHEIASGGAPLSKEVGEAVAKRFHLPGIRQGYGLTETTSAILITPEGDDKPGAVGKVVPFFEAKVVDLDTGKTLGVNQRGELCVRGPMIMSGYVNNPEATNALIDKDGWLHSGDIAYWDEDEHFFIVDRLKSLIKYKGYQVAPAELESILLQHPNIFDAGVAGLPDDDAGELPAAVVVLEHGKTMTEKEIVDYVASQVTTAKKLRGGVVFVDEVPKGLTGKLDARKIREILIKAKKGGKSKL
Sequence of Torsin-1A (Homo sapiens) (O14656 whole entry, looked up): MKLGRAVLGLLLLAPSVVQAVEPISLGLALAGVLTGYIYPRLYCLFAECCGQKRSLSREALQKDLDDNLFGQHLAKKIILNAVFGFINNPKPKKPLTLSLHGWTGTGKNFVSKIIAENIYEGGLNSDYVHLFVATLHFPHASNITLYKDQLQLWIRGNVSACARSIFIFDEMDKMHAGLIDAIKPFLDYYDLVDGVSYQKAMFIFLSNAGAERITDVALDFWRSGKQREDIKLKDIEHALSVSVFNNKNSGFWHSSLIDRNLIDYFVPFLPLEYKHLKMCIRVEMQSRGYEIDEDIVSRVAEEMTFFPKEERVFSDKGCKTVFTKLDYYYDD

For the compound `O=C1O[C@H](c2ccccc2)[C@H](c2ccccc2)N2[C@H]1[C@@H](C(=O)Nc1nc3ccccc3s1)[C@]1(C(=O)Nc3ccc(C#CC4(O)CCCCCC4)cc31)[C@H]2c1ccc(OCCO)cc1`, the composite z-score was found to be 2 in test [1]; 1.14 in test [2]; 0.429 in [3]; 0.976 in test [4]; 1.43 in [5]; 1.39 in [6]. The composite z-score was determined as 1.05 in the test with Lefty1; 0.921 in test [8]; 0.248 in test [10]; 1.18 in test [15]; 0.284 in test [16]; 0.401 with Torsin-1A (Homo sapiens) [17]. In addition, the results for the composite z-score (with Torsin-1A (Homo sapiens) [18]; in test [19]) were 1.01 and 1.68, respectively. Further, the z-score in test [7] is -2.27; in test [9], -2.79 (inactive); in test [11], -1.04 (inactive); in test [12], -1.88 (inactive); in test [13] it was -0.402 (inactive); in [14] it was 0.858 (inactive).
Turning to `CN(C)CCCNC(=O)[C@@]1(C)c2ccccc2C(=O)N(Cc2cc(F)cc(C(F)(F)F)c2)[C@H]1c1ccc(CO)cc1`, the composite z-score in [1] was -0.731; in test [2], -0.358; in test [3] it was 0.63; in [4] it was -0.0121; in [5], -0.673; in test [6], -0.67. For the same compound, the composite z-score with Lefty1 is -0.91; in [8], 0.397; in test [10], -0.569; in test [15], -0.432; in test [16], -0.179; with Torsin-1A (Homo sapiens) [17], -1.2. Besides, the composite z-score with Torsin-1A (Homo sapiens) [18] was 0.301; in [19], -0.335. For the same compound, the z-score is -0.202 in test [7]; -0.0378 (inactive) in test [9]; -1.69 (inactive) in [11]; 1.25 (inactive) in test [12]; -0.0888 (inactive) in test [13]; 0.506 (inactive) in test [14].
As to `CCOC(=O)C1=CCC(c2ccc(C)cc2)N(S(=O)(=O)c2ccc(C)cc2)C1` (stereo not given), the composite z-score in test [1] is 0.403; in test [2] it was 0.939; in [3], 0.335; in test [4], 0.258; in [5], 0.523; in [6], -0.279. The composite z-score with Lefty1 is 0.288; in [8] it was 0.396; in [10] it was -0.273; in test [15] it was 0.841; in test [16] it was -0.0645; with Torsin-1A (Homo sapiens) [17], -0.0669. Further, the composite z-score in the test with Torsin-1A (Homo sapiens) [18] is 0.121; in test [19], -0.396. The z-score in test [7] was 2.06; in test [9] it was 1.47 (inactive); in test [11], -3.23 (inactive); in test [12], 0.271 (inactive); in [13], -0.527 (inactive); in test [14], -0.34 (inactive).
Turning to `O=C1c2ccccc2[C@](Cc2ccccc2I)(C(=O)NC2CC2)[C@H](c2ccc(CO)cc2)N1Cc1ccccc1`, the composite z-score in test [1] was -0.025; in test [2], 0.0081; in test [3] it was -0.186; in test [4], 0.471; in [5], 0.885; in test [6], 1.16. In addition, the composite z-score with Lefty1 is -0.502; in test [8], 0.322; in test [10], 0.384; in test [15], -0.248; in test [16], 0.0633; in the test with Torsin-1A (Homo sapiens) [17] it was 0.189. Besides, the composite z-score in the test with Torsin-1A (Homo sapiens) [18] amounted to 0.7; in test [19], 0.192. Also, the z-score was -0.194 in [7]; 0.873 (inactive) in [9]; -2.11 (inactive) in [11]; -1.02 (inactive) in test [12]; -0.179 (inactive) in test [13]; 0.0053 (inactive) in test [14].
As to `CCOC(=O)[C@H]1C/C=C/C[C@H](C(=O)OCC)C(=O)O[C@H]2[C@@H](OC)O[C@H](CO)[C@@H](OC(=O)Nc3cccc(F)c3)[C@@H]2OC1=O`, the composite z-score was 1.82 in test [1]; 0.712 in test [2]; 0.154 in test [3]; 0.966 in test [4]; 0.247 in [5]; 0.0815 in test [6]. Further, the composite z-score was 1.11 in the test with Lefty1; 0.452 in test [8]; 0.39 in test [10]; 0.555 in [15]; 0.83 in test [16]; -0.24 with Torsin-1A (Homo sapiens) [17]. Also, the composite z-score with Torsin-1A (Homo sapiens) [18] worked out at 0.118; in test [19] it was 0.849. Besides, the z-score in test [7] is -2.01; in test [9], -1.14 (inactive); in test [11], -6.52 (inactive); in [12], -0.509 (inactive); in test [13], 0.765 (inactive); in test [14], -0.848 (inactive).
